Data reported in PubChem BioAssay (NCI).
This is part of a sample that, as a whole, favours compounds with a hit. Of some 79,000 tested, about 15% had one in any assay. Rule as the data show it: active = growth inhibition above about 70%; inactive = the rest.

Key:
[1] = NCI Yeast Anticancer Drug Screen. Data for the rad50 strain (AID 155);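 also: 0% = growth of vehicle-only cultures of the same strain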; conditions: S. cerevisiae rad50 strain growth inhibition; at 50.0 µM; stronger effect = higher value
Summary of the method: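 A DNA repair-deficient yeast mutant serves as the test organism; compound-induced growth inhibition is calculated against vehicle-treated cells.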

[2] = NCI Yeast Anticancer Drug Screen. Data for the mec2-1 strain (AID 157); conditions: S. cerevisiae mec2-1 strain, at 50.0 µM, stronger effect = higher value
Summary of the method: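 mec2-1 yeast strain, carrying an alteration in DNA damage repair or cell cycle control, was exposed to compounds; growth inhibition was measured relative to vehicle-treated controls.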

[3] = NCI Yeast Anticancer Drug Screen. Data for the sgs1 mgt1 strain (AID 161);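 also: 0% = growth of cultures given vehicle only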; conditions: S. cerevisiae sgs1 mgt1 strain, at 50.0 µM, stronger effect = higher value
Summary of the method: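 Yeast cells carrying a defined DNA-repair defect were exposed to test compounds. Growth inhibition was measured relative to vehicle-treated controls.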

[4] = NCI Yeast Anticancer Drug Screen. Data for the cln2 rad14 strain (AID 165);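 also: 0% = growth equal to vehicle treated cultures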; conditions: S. cerevisiae cln2 rad14 strain, at 50.0 µM, stronger effect = higher value
Summary of the method: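 Yeast carrying cln2 and rad14 alterations (cell cycle control and DNA damage repair) were exposed to compounds. Growth inhibition was measured against vehicle-treated controls.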

[5] = NCI Yeast Anticancer Drug Screen. Data for the bub3 strain (AID 167); conditions: S. cerevisiae bub3 mutant strain, at 50.0 µM, stronger effect = higher value
Summary of the method: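 Inhibition values come from growth of compound-treated mutant yeast normalised to vehicle-treated controls.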

[6] = NCI Yeast Anticancer Drug Screen. Data for the mlh1 rad18 strain (AID 175); conditions: S. cerevisiae mlh1 rad18 strain growth inhibition; at 50.0 µM; stronger effect = higher value
Summary of the method: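 Growth inhibition of the yeast strain was measured after compound exposure and expressed relative to vehicle-treated controls. The strain carries defined defects in DNA damage repair.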

Measured: growth inhibition

COc1ccc(Cl)cc1NC(=O)Oc1cc2ccccc2cc1C(=O)Nc1ccccc1
inactive: [1] -9.4% | [2] -8.05% | [3] -21.4% | [4] -25.1% | [5] -3.25% | [6] -13.8%

C/C(CC(=O)Nc1ccc(Cl)c(Cl)c1)=N/NC(=O)C[n+]1ccccc1
inactive: [1] 16.8% | [2] 5.15% | [3] 7.45% | [4] -19.6% | [5] 5.85% | [6] 29.2%

Cc1cccc(C[N+](C)(C)CCO)c1C
inactive: [1] -0.5% | [2] -13.2% | [3] 3.4% | [4] 6.7% | [5] 3.45% | [6] -20.6%

COC(=O)[C@]1(C)CCCn2c(=O)n(-c3ccccc3)c(=O)n21
inactive: [1] 13.9% | [2] 11.3% | [3] -6.65% | [4] 9.75% | [5] 13.8% | [6] -21.6%

CCC(Cl)(c1ccccc1)C(O)C(=O)OC(C)C (stereo not given)
inactive: [1] 8% | [2] 2.65% | [3] 10.8% | [4] -2.35% | [5] -6.3% | [6] 11.8%

O=C(c1ccc(F)cc1)C1CCC1
inactive: [1] 16.3% | [2] -22.7% | [3] 16.6% | [4] 18.1% | [5] 18.6% | [6] 22.1%

N#Cc1ccc(/C=C/C(=O)c2ccccc2)cc1
inactive: [1] 13.4% | [2] -20.1% | [3] 5.8% | [4] 6.8% | [5] 13.9% | [6] 9.05%

Nc1ccc(F)c([N+](=O)[O-])c1
inactive: [1] -6.05% | [2] 0.65% | [3] -1.6% | [4] -23.6% | [5] -1.55% | [6] -1.2%

COC(=O)/C(=N/NC(C)(C)C)C(C(=O)OC)C(=O)C(=O)Nc1nc2ccc([N+](=O)[O-])cc2s1 (stereo not given)
inactive: [1] 33.1% | [2] 8.15% | [3] -22.9% | [4] -10.4% | [5] 0.1% | [6] 27.4%

CCOC(=O)C1OC1(C)c1ccc(Cl)cc1 (stereo not given)
inactive: [1] 6.1% | [2] 3.8% | [3] -0.7% | [4] 5.25% | [5] -5.8% | [6] 0.6%

O=C(CN1C(=O)c2ccccc2C1=O)OC1C=CCCC1 (stereo not given)
inactive: [1] 12.2% | [2] 0.65% | [3] 1.5% | [4] 18.7% | [5] 9.6% | [6] 10.3%

Cn1c(N)c2c(=O)n(C)c3c(c2c(C#N)c1=O)CCSc1ccccc1-3
inactive: [1] -4.4% | [2] -6.35% | [3] 0.25% | [4] -36.5% | [5] -5.2% | [6] -1.9%

COC(=O)c1nc(=S)[nH]c(C(=O)OC)c1C(=O)c1cccnc1
inactive: [1] -4.3% | [2] 15.2% | [3] 17.4% | [4] 4.25% | [5] 39.4% | [6] 17.9%

COc1ccc(N2C(=O)/C(=C/c3ccc(N(CCC#N)CCC#N)cc3C)N=C2c2cc([N+](=O)[O-])ccc2Cl)cc1
inactive: [1] -13.2% | [2] 0.95% | [3] 1.5% | [4] -5.55% | [5] -13.9% | [6] 1.85%

CC(C)(C)c1ccc(O)c(C(O)c2cccnc2)c1 (stereo not given)
inactive: [1] 18.7% | [2] 16.6% | [3] 16.5% | [4] 13.9% | [5] 29.8% | [6] 39.2%

O=C(O)c1cc(-c2cccs2)c(C(=O)O)s1
inactive: [1] -4.2% | [2] 5.35% | [3] -18.2% | [4] -19.1% | [5] -11.1% | [6] 2.1%

COCCCNc1ncnc2c1cnn2-c1ccc(Cl)cc1
inactive: [1] -1.3% | [2] -4.75% | [3] -0.25% | [4] 9.8% | [5] -9.45% | [6] -4.45%

COC(=O)C1(Cc2ccc3c(c2)CCC3)Cc2ccccc2C1
inactive: [1] -9.5% | [2] -25.5% | [3] -6.1% | [4] 5.2% | [5] 29.9% | [6] -9.2%

CCC1(C#N)OC1C (stereo not given)
inactive: [1] 26.9% | [2] -24.1% | [3] 23.1% | [4] 10.8% | [5] 5.15% | [6] 27.4%

CCCCCCC/C=N/Nc1ccc([N+](=O)[O-])cc1[N+](=O)[O-]
inactive: [1] -3.3% | [2] -16.1% | [3] -5.55% | [4] -23.9% | [5] 1.4% | [6] 12.9%
